From PubChem BioAssay (NCI)
About 83,000 compounds went through this panel and 20% of them were active in at least one assay; those are over-represented in the sample as a whole.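 Step 1: grow cells in 96-well plates. Step 2: add test compound at a single concentration. Step 3: incubate 48 h. Step 4: record percent growth.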 Unmarked numbers belong to inactive results. Active and inactive are the calls of the source. How the source made its calls: active means growth percent below 10; inactive means the rest.

The compounds below were run on IGROV1 ovarian (assay: NCI-60 one-dose screen, 48 h (100 = growth as untreated, 0 = no growth, -100 = all killed)). Settings: 10 µM.
`NS(=O)(=O)Oc1ccc(NC(=O)C2CCCCCC2)cc1` gave a growth of 103%. Work on `O=C(CSc1nnc(-c2cccnc2SCc2ccccc2)o1)Nc1nc(Cl)cc(Cl)n1` yielded a growth of 105%. `O=C1/C=C/[C@@H](O)[C@@H]2C[C@@H](O)C[C@H]2/C=C/CCC[C@H](CCc2ccc(NC(=S)Nc3ccc4c(c3)C(=O)OC43c4ccc(O)cc4Oc4cc(O)ccc43)cc2)O1` was tested, and the growth was 25.7%. `O=C(CCl)Nc1ccc(Cc2ccc(NC(=O)CCl)cc2)cc1` was tested, and the growth was -45.9% (active). For `Cc1cc(Cl)ccc1Nc1nc(C(F)(F)F)ccc1C(=O)N/N=C/c1c(Cl)cccc1Cl`, the growth was 4.15% (active). For `COc1ccc2c(c1)C(=O)/C(=C/c1ccc([N+](=O)[O-])o1)O2`, the growth was -66.3% (active). Compound `S=C(SSC(=S)N(c1ccccc1)c1ccccc1)N(c1ccccc1)c1ccccc1` has a growth of 111%. `CC(C)=CCC/C(C)=C/CC/C(C)=C/CC/C=C(\C)CC/C=C(\C)CCC(=O)Nc1ccn(C2OC(CO)C(O)C2(F)F)c(=O)n1` (stereo not given) gave a growth of 40%. For `c1ccc(/C(=N\Nc2ccc3ccccc3n2)c2ccccn2)cc1`, the growth was 2.49% (active). For `c1ccc(CSc2ncccc2-c2nnc(SCCN3CCOCC3)o2)cc1`, the growth was 98.3%. With `CN(C)c1ncnc2c1nnn2C1OC(CO)C(O)C1O` (stereo not given) the growth was 3.79% (active). `COc1ccccc1/C=N\N/C(N)=N\N=C\c1ccccc1OC` was tested, and the growth was 12%. For `COc1cc(/C=C/c2cc(/C=C/c3ccc(O)c(OC)c3)nc(N)n2)ccc1O`, the growth was 3.42% (active). `O=C(/C=C/c1cccc(B(O)O)c1)c1cccc(B(O)O)c1` gave a growth of 26.7%. Compound `CN(C)CCC1(c2ccccc2)CCN(C)C1=O` (stereo not given) has a growth of 109%. In the case of `COc1ccc(/C=C/c2nnc(/C=C/c3ccc(OC)c(OC)c3)o2)cc1OC`, the growth was 22.5%. With `CN(C)c1ccc(/C=N/NC(=O)c2ccccc2Nc2cccc(C(F)(F)F)c2)cc1` the growth was 69.1%. Work on `CN(C)CCOc1ccc(-c2nc3sccn3c2-c2ccnc(S(C)(=O)=O)n2)cc1` yielded a growth of 115%. In the case of `COc1ccc(CCN2CCC(Nc3nc4ccccc4n3Cc3ccc(F)cc3)CC2)cc1`, the growth was 41.2%. `O=C(CN(C1CCCCC1)C1CCCCC1)Nc1ccc(S(=O)(=O)c2ccc(NC(=O)CN(C3CCCCC3)C3CCCCC3)cc2)cc1` was tested, and the growth was -52.3% (active). In the case of `COc1ccc2nc(-c3ccc(Cl)cc3)cc(-c3nnc(SC/C(=N\O)c4ccccc4)n3-c3ccccc3)c2c1`, the growth was 105%. `Cc1cc(CSc2ccccc2C(=O)N2CC=C(c3ccccc3)CC2)on1` was tested, and the growth was 92.2%. For `CCOC(=O)c1cc(C(=O)c2cc(OC)c(OC)c(OC)c2)n2nc(C)ccc12`, the growth was 39.8%. With `O=C(O)c1ccc(-n2cc(CNc3ccc(Cl)cc3)c(-c3ccccc3)n2)cc1` the growth was 92.1%. With `CNC(=O)c1cc(Oc2ccc3c(c2)sc2nc(-c4ccc(N)cc4)cn23)ccn1` the growth was 31.6%. Compound `Nc1ccc(CC[C@H]2CCC/C=C/[C@@H]3C[C@H](O)C[C@H]3[C@H](O)/C=C/C(=O)O2)cc1` has a growth of 12%. For `CNC(=O)c1cn(C2CC2)c2cc(N3CCN(C(=O)c4cc(OC)c(OC)c(OC)c4)CC3)c(F)cc2c1=O`, the growth was 102%. `CN1CCN(C2=Nc3ccccc3Oc3ccc(Cl)cc32)CC1` gave a growth of 97.2%. `COc1ccc(Cc2cnc(N)nc2N)cc1OC` was tested, and the growth was 112%. `COc1ccc(C(c2ccc(OCCN(C)C)cc2)c2cc3ccccc3c3ccccc23)cc1` (stereo not given) was tested, and the growth was 61.7%. `O=C(N/N=C/c1ccc(Cl)cc1)c1ccccc1Nc1cccc(C(F)(F)F)c1` showed a growth of 59.3%. In the case of `CC(=O)O[C@@]12CO[C@@H]1C[C@H](O)[C@@]1(C)C(=O)[C@H](O)C3=C(C)[C@@H](OC(=O)[C@H](O)[C@@H](NC(=O)OC(C)(C)C)c4ccccc4)C[C@@](O)([C@@H](OC(=O)c4ccccc4)C12)C3(C)C` (stereo not given in full), the growth was 39.2%. With `CS(=O)(=O)c1nccc(-c2c(-c3cccc(OCCc4ccccc4)c3)nc3sccn23)n1` the growth was 88.7%. For `C(=N\Nc1ncnc2sc3c(c12)CCNC3)/c1cccc2ccccc12`, the growth was 89.9%. With `CNS(=O)(=O)Oc1ccc(-c2sc3cc(OS(=O)(=O)NC)ccc3c2C(=O)c2ccc(OCCN3CCCCC3)cc2)cc1` the growth was 85.6%. With `CCCCC/C=C/C/C=C/CCCCCCCC1=NC(C)(C)CN1C(C)C` the growth was 8.27% (active). In the case of `C#C[C@]1(O)CCC2C3CCc4cc(OC5CCCC5)ccc4C3CC[C@@]21C` (stereo not given in full), the growth was 101%. With `O=C(N/N=C/c1c(Cl)cccc1Cl)c1ccccc1Nc1cccc(C(F)(F)F)c1` the growth was 74.9%. Work on `COc1cccc(-c2nc3sccn3c2-c2cccc(S(C)(=O)=O)c2)c1` yielded a growth of 99%. Work on `CC(=O)Nc1ccc(S(=O)(=O)c2ccnc3cc(Cl)ccc23)cc1` yielded a growth of 98.2%.
